The whole screen tested about 310,000 compounds, of which about 14,000 (4.5%) showed an effect of 50% or more. Effects have a minus sign here. The sample as a whole holds a higher share of strong results than the screen did.
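Further: peak tail current of the secondary pulse compared with the same well before compound.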

For the experiment, the target named is human ether-à-go-go-related gene (hERG) potassium channel (human, UniProt Q12809). Kind of experiment: primary screen, population patch clamp on CHO cells stably expressing hERG; higher = less effect of the substance.
Chain of human ether-à-go-go-related gene (hERG) potassium channel (Q12809 whole entry, looked up): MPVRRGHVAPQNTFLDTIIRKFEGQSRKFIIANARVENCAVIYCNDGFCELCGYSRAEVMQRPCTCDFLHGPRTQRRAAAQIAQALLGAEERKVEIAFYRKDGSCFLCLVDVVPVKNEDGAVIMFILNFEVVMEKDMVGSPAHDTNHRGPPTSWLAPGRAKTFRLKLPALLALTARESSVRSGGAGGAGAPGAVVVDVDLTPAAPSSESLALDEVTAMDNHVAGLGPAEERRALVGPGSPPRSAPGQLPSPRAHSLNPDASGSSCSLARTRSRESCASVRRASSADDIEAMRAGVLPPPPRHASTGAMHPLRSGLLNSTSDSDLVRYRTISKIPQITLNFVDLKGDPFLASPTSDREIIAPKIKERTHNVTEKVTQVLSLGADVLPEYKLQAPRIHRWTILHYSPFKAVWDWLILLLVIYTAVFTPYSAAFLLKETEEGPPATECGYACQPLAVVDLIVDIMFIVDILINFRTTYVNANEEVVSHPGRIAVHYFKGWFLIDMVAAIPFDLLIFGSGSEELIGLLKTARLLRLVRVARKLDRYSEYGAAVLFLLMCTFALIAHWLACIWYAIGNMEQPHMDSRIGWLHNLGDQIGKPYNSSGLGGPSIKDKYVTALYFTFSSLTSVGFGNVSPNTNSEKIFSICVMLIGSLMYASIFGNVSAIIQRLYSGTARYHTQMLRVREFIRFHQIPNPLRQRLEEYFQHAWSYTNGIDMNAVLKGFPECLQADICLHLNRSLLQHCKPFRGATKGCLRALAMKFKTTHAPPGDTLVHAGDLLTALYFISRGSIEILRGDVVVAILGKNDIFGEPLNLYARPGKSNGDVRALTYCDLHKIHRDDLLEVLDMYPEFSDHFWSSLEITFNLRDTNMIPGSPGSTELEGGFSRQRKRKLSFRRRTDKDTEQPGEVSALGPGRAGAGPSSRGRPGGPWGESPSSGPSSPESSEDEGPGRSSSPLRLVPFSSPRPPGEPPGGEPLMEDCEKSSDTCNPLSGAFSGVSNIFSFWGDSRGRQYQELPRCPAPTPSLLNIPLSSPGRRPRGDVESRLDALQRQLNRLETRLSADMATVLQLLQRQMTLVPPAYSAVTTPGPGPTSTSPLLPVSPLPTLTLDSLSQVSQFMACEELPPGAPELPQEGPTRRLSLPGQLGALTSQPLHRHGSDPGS
Regarding `O=C(N/N=C/c1ccc(-c2ccccc2[N+](=O)[O-])o1)c1cncc(Br)c1`, the “hERG current change (%, negative = inhibition) at 10uM” value was -6.97%.

In the case of `O=C(CNC(=O)c1ccc(Br)o1)NNC(=O)c1ccccc1O`, the “hERG current change (%, negative = inhibition) at 10uM” value stood at -2.55%. The result for `O=C(CCN1C(=O)COc2ccccc21)N1CCN(c2ccccn2)CC1` reads -69.3%. The result for `CC(C)c1ccc(S(=O)(=O)N2CCN(C(C)C(=O)NC3CCCC3)CC2)cc1` (centres unmarked) reads -75.5%; that for `Cn1c(=O)c2c(nc(SCC(=O)O)n2Cc2cc3c(cc2Cl)OCO3)n(C)c1=O`, 6.88%; that for `CC1(c2nnc(-c3cccc(Cl)c3)o2)CC(c2ccc(F)cc2)=NO1` (centres unmarked), -8.47%. The result for `O=C(COC(=O)CSc1ccc([N+](=O)[O-])cc1)NCCc1ccccc1` reads 5.52%; that for `CC(c1ccccc1)n1c(CCCO)nc2ccccc21` (centres unmarked), -2.26%. For the molecule `CC(=O)c1cccc(-n2nnnc2SCC(=O)Nc2cccc(NC(=O)c3ccco3)c2)c1`, the “hERG current change (%, negative = inhibition) at 10uM” value is listed as -60.7%. Next, `CCOc1ccccc1/C=N/NC(=O)Cc1csc(Nc2cccc(C(F)(F)F)c2)n1`: 4.05%. The result for `COc1ccc(Nc2cc(C(=O)NCCCN3CCN(C)CC3)c3ccccc3n2)cc1` reads 2.72%; that for `CCc1cc2c(=O)n(CC(=O)NC3CCCCC3)cnc2s1`, 4.86%. `c1ccc(N2CCN(c3nnc(Cc4cccnc4)c4ccccc34)CC2)nc1`: the “hERG current change (%, negative = inhibition) at 10uM” value is reported as -50.1%. Take `CN(c1ccc(C(=O)N/N=C/c2cccc([N+](=O)[O-])c2)cc1)S(=O)(=O)c1ccccc1`: the “hERG current change (%, negative = inhibition) at 10uM” value came to 1.88%. Next, `C#CCOCCOCCOCCNc1nc(N2CCN(C(=O)[C@H](C(C)C)n3cc(CCO)nn3)CC2)nc(N2CCN(C(=O)[C@H](C(C)C)n3cc(CCO)nn3)CC2)n1`: 2.97%; `Oc1cccnc1Sc1cccc(C(F)(F)F)c1`: 18.6%; `CCCN(N=Nc1cccc([N+](=O)[O-])c1)c1cccc([N+](=O)[O-])c1`: 3.14%. Next, `Cc1ccc(-n2nnnc2SCC(=O)Nc2ccc(N3CCN(C)CC3)cc2)c(C)c1`: -21%. The result for `CCN(CC)CCNC(=O)c1cn(CC)c2ccc(S(=O)(=O)N3CCc4ccccc4C3)cc2c1=O` reads -59.4%; that for `CC(C)OC(=O)CCCNc1ccc([N+](=O)[O-])cc1[N+](=O)[O-]`, -41.4%; that for `CCC(=NCCc1c[nH]c2ccccc12)c1c(O)n(C)c(=O)n(C)c1=O`, -10.8%. As for `CCOC(=O)N1CCN(Cc2nc3cc(NC(=O)CC)ccc3n2CC)CC1`, the “hERG current change (%, negative = inhibition) at 10uM” value is on record as 9.4%. As for `O=S(=O)(CCN1CCOCC1)c1ccccc1`, the “hERG current change (%, negative = inhibition) at 10uM” value was 8.81%.

Consider `O=C(Cc1ccc(F)cc1)N1CCN(c2ccc([N+](=O)[O-])cc2)CC1`, for which the “hERG current change (%, negative = inhibition) at 10uM” value is recorded as -69.5%. The result for `CCN1CCc2c(sc(NC(=O)COc3ccccc3)c2C(=O)OC)C1.Cl` reads -62.6%. For `CCOCCCN(C(=O)c1snc(C(N)=O)c1N)C(C(=O)NC(C)(C)C)c1ccc(Cl)cc1` (centres unmarked), the “hERG current change (%, negative = inhibition) at 10uM” value worked out at -33.1%. Next, `COc1ccccc1CNC(=O)COC(=O)c1nc(Cl)ccc1Cl`: -2.78%; `COc1ccc(C)cc1S(=O)(=O)N1CCN(S(=O)(=O)c2cc(C(=O)O)ccc2C)CC1`: 3.86%; `N#C/C(=C\c1ccc(-c2cccc([N+](=O)[O-])c2)o1)C(=O)N1CCOCC1`: -6.75%. In the case of `c1ccc2c(N3CCCCC3)nc(N3CCCC3)nc2c1`, the “hERG current change (%, negative = inhibition) at 10uM” value is given as -69.6%. Next, `O=C(Nc1cccc(F)c1)c1ccc2ncsc2c1`: 9.49%. The result for `Cc1c(N=Cc2nc3ccccc3[nH]2)c(=O)n(-c2ccccc2)n1C` reads 5.52%. The result for `COCCOC(=O)c1c(N)n(Cc2ccco2)c2nc3ccccc3nc12` reads -56.7%. Consider `COCCCN1CC(=O)N2C(c3ccccc3)c3[nH]c4ccccc4c3C[C@H]2C1=O` (some centres unmarked), for which the “hERG current change (%, negative = inhibition) at 10uM” value stood at -11.3%.

Consider `Cc1cc(-c2ccccc2)nc(N2CCC(C(=O)NC(C)C)CC2)n1`, for which the “hERG current change (%, negative = inhibition) at 10uM” value is 4.06%. As for `Brc1ccc(-c2cnc3n2CCCC3)cc1`, the “hERG current change (%, negative = inhibition) at 10uM” value is reported as -34.2%. Regarding `CCOC(=O)C1=C(CC)Nc2ccccc2N=C1NC(=O)Nc1ccccc1OC`, the “hERG current change (%, negative = inhibition) at 10uM” value is given as 13.8%. The result for `COc1cc(C)nc(N2CCCC(C(=O)Nc3ccccc3Br)C2)n1` (centres unmarked) reads 8.77%.

In the case of `COc1ccc(C2C(C#N)=C(N)OC3=C2C(=O)CC(C)(C)C3)cc1` (centres unmarked), the “hERG current change (%, negative = inhibition) at 10uM” value is listed as 12.8%. For `COc1ccc(-c2nnc(SCC#CCO)o2)cc1OC`, the “hERG current change (%, negative = inhibition) at 10uM” value is given as 4.93%. The result for `CC1CCN(c2nc(-c3ccncc3)nc3ccccc23)CC1` reads -27%. `Cc1cccc(-c2nnc(SCc3ccc(C#N)cc3)n2Cc2ccco2)c1`: the “hERG current change (%, negative = inhibition) at 10uM” value is -89%. As to `COC(=O)C1=C(c2ccc(OC(F)(F)F)cc2)C[C@@H]2CC[C@H]1N2C(=O)N1CCCCC1`, the “hERG current change (%, negative = inhibition) at 10uM” value is -56.3%.

In the case of `O=C(Nc1ccc(S(=O)(=O)N2CCCCC2)cc1)c1ccco1`, the “hERG current change (%, negative = inhibition) at 10uM” value is given as -10.7%. Consider `COc1ccccc1OCC(=O)NNC(=O)C1CCN(c2ncnc3sc(C)c(C)c23)CC1`, for which the “hERG current change (%, negative = inhibition) at 10uM” value was 10.5%. Next, `Cc1ccc(CN(Cc2cc3cc(C)ccc3[nH]c2=O)C(=O)N2CCOCC2)cc1`: -13.2%; `Cc1cc(C)cc(N(CC(=O)Nc2cc(C)ccc2C)S(=O)(=O)c2c(C)[nH]c(=O)[nH]c2=O)c1`: 5.03%.

(Values after PMC4336329 (PLoS ONE, 2015).)
